{"source": "paper PMC4552634", "about": "“A New Set of Chemical Starting Points with Plasmodium falciparum Transmission-Blocking Potential for Antimalarial Drug Discovery” (PLoS ONE, 2015)", "note": "Screen size: about 13,000 compounds; about 3,200 (25%) showed an effect of 50% or more. This is one part of the list.", "data": [{"system": "P. falciparum stage V gametocytes", "parameters": "BacTiter-Glo ATP luminescence viability of purified stage V gametocytes in 384-well plates, per cent inhibition versus DMSO", "conditions": "48 h, 5 µM; inhibitor", "units": {"% Inhibition": "%"}, "values": [{"smiles": "CCOc1ccc(N(CC)S(=O)(=O)c2cc(Br)cc3c2N(C(=O)C2CC2)CC3)cc1", "note": "[TCMDC-125469]", "% Inhibition": 14.82}, {"smiles": "CCc1ccc(NC(=O)c2cccc(CN3CCCN(Cc4cccc(O)c4)CC3)c2)cc1", "note": "[TCMDC-135989]", "% Inhibition": -33.27}, {"smiles": "CCCN(CCC)C(=O)c1cc(C(=O)N[C@@H](Cc2ccccc2)[C@H](O)CNCc2cccc(C(F)(F)F)c2)cc(N2CCCCS2(=O)=O)c1", "note": "[TCMDC-138883]", "% Inhibition": -16.54}, {"smiles": "COc1ccc(F)cc1-c1ccc(C(=O)N2CCCN(c3ccc(C#N)cn3)CC2)cc1", "note": "[TCMDC-133385]", "% Inhibition": 2.781}, {"smiles": "Cc1c(C(=O)N2CCc3cc4nccc(N5CCN6CCC[C@H]6C5)c4cc32)cnn1-c1ccc(C#N)cc1", "note": "[TCMDC-141315]", "% Inhibition": 14.04}, {"smiles": "Oc1ccc(CCNc2nc(NCCCOc3ccccc3-c3ccc(F)cc3)nc(N3CCNCC3)n2)cc1", "note": "[TCMDC-134135]", "% Inhibition": 12.8}, {"smiles": "Cc1ncsc1CCN1C(=O)CC2(C1=O)C(=O)N(Cc1ccccc1)c1ccc(Cl)cc12", "note": "(stereo not shown) [TCMDC-136701]", "% Inhibition": 2.069}, {"smiles": "Cc1cccc2nc(-c3ccc(-c4ccc(NC(=O)Nc5ccsc5)cc4)s3)[nH]c12", "note": "[TCMDC-133209]", "% Inhibition": -24.83}, {"smiles": "Cn1cc(C2CCN(CCCCNC(=O)c3ccc(C(=O)Nc4ccc(C#N)cc4)cc3)CC2)c2ccccc21", "note": "[TCMDC-138788]", "% Inhibition": -0.3465}, {"smiles": "Cc1cccc(Nc2nc(NCCCCN)nc3cc[nH]c(=O)c23)c1", "note": "[TCMDC-134946]", "% Inhibition": 47.91}, {"smiles": "Cc1noc(C)c1-c1cccc(CNCc2cccc(-c3cccc(-c4nc5ccccc5[nH]4)c3)c2)c1.O=C(O)C(F)(F)F", "note": "[TCMDC-133065]", "% Inhibition": 2.097}, {"smiles": "COc1ccc(-c2ccc(NC(=O)c3ccc(C#N)cc3)cc2)cc1CN1CCC(O)CC1", "note": "[TCMDC-132522]", "% Inhibition": -51.71}, {"smiles": "CN1CCN(Cc2cc(NC(=O)c3ccc(-c4ccc(Cl)cc4Cl)cc3)ccc2-c2ccccc2)CC1", "note": "[TCMDC-138839]", "% Inhibition": 21.61}, {"smiles": "Nc1nc(N)c2c(ccc3nn(Cc4cccnc4)cc32)n1", "note": "[TCMDC-137968]", "% Inhibition": -0.02415}, {"smiles": "Nc1ncc(Cc2cc(Cl)c(N)c3ncccc23)c(N)n1", "note": "[TCMDC-137889]", "% Inhibition": 44.6}, {"smiles": "CC(CCc1ccccc1)NCC(O)c1cccc(C(F)(F)F)c1", "note": "(stereo not shown) [TCMDC-131247]", "% Inhibition": 18.39}, {"smiles": "COc1cccc(C2CCN(CCN3CCC(NC(=O)c4ccc(-c5ccc(C#N)cc5)cc4)CC3)CC2)c1", "note": "[TCMDC-138860]", "% Inhibition": -1.987}, {"smiles": "Cc1ccc(NC(=O)c2cc(S(=O)(=O)NC(C)(C)C)ccc2C)nc1", "note": "[TCMDC-125009]", "% Inhibition": 54.13}, {"smiles": "CCCN(Cc1ccc(C)cc1)Cc1cc(=O)c2cc(Cl)ccc2[nH]1", "note": "[TCMDC-124741]", "% Inhibition": 52.71}, {"smiles": "Cc1ccc(C(O)CNc2ccnc(Nc3cccc(-c4csc(C)n4)c3)n2)cc1", "note": "(stereo not drawn) [TCMDC-136570]", "% Inhibition": 6.544}, {"smiles": "CS(=O)(=O)CCNCc1nc(-c2ccc3c(=O)[nH]cnc3c2)cs1", "note": "[TCMDC-138539]", "% Inhibition": 107}, {"smiles": "Cc1cc(N2CCOCC2)nc2ccc(NC(=O)c3ccc(Cl)c([N+](=O)[O-])c3)cc12", "note": "[TCMDC-125441]", "% Inhibition": -11.29}, {"smiles": "CCCc1cc(Cc2cnc(N)nc2N)cc(CC)c1O", "note": "[TCMDC-138059]", "% Inhibition": -83.65}, {"smiles": "CCC(C)NC(=O)Nc1ccc(-c2cccc(-c3nc4c(C)cccc4[nH]3)c2)cc1", "note": "(stereo not shown) [TCMDC-133238]", "% Inhibition": -3.731}, {"smiles": "NC(N)=Nc1ccc(OCCCCCOc2ccc(N=C(N)N)cc2)cc1", "note": "[TCMDC-137482]", "% Inhibition": 39.96}, {"smiles": "OC(CNCc1ccccc1OCc1ccccc1)c1cccc(Cl)c1", "note": "(stereo not shown) [TCMDC-140563]", "% Inhibition": -9.137}, {"smiles": "CCC(ON1C(N)=NC(N)=NC1(C)C)c1ccc(Cl)cc1", "note": "(stereo not shown) [TCMDC-131709]", "% Inhibition": 18.34}, {"smiles": "COc1cc2c(cc1C=CC(=O)N1CCN(Cc3nc4sc(C)c(C)c4c(=O)[nH]3)CC1)OC(C)C2", "note": "(stereo not shown) [TCMDC-132412]", "% Inhibition": -4.453}, {"smiles": "COc1ccc(-c2nc3ccc(C)nc3nc2-c2ccc(OC)cc2)cc1", "note": "[TCMDC-142014]", "% Inhibition": 17.71}, {"smiles": "O=C(NC1CCCCC1)N(Cc1ccc(-c2cccc(CNC3CCCC3)c2)cc1)C1CCN(Cc2ccccc2)CC1", "note": "[TCMDC-140638]", "% Inhibition": 83.36}, {"smiles": "CCCCNCC(O)COc1ccccc1-c1ccc(N/N=C/c2cccc3ccccc23)nn1", "note": "(stereo not shown) [TCMDC-139416]", "% Inhibition": 102.4}, {"smiles": "Cc1ccc(NC(=S)N2CCCN(CCCCCNC(=O)/C=C/c3ccc(Cl)c(Cl)c3)CC2)cc1Cl", "note": "[TCMDC-135895]", "% Inhibition": -0.4693}, {"smiles": "O=C(NCCN1CCCC1)c1ccc(-c2cccc(-c3nc4ccc(F)cc4[nH]3)c2)cc1", "note": "[TCMDC-132321]", "% Inhibition": -17.02}, {"smiles": "CCCCOc1ccc(CNCCCCCCNCc2ccc(OCCCC)c3ccccc23)c2ccccc12", "note": "[TCMDC-137281]", "% Inhibition": 121.9}, {"smiles": "O=C(Nc1ccc(-c2nc3ccccc3[nH]2)cc1)c1ccc(N2CCOCC2)c([N+](=O)[O-])c1", "note": "[TCMDC-124372]", "% Inhibition": -1.163}, {"smiles": "COc1ccc(S(=O)(=O)N2CCCc3ccc(Br)cc32)cc1N1CCN(C(=O)C(Cl)(Cl)Cl)CC1", "note": "[TCMDC-139339]", "% Inhibition": 22.46}, {"smiles": "CC[C@H](C)CNC(=O)c1cccc(-c2cccc(CNCC3CNCCCO3)c2)n1", "note": "(stereo partly shown) [TCMDC-134217]", "% Inhibition": 48.98}, {"smiles": "CC(C)(C)c1nn(-c2ccccc2)c2[nH]c(=O)c(CNCCc3ccccc3)cc12", "note": "[TCMDC-125381]", "% Inhibition": 14.37}, {"smiles": "COc1ccc(CNC2Cc3ccccc3C2)cc1-c1ccc(S(=O)(=O)NCc2ccccc2)s1", "note": "[TCMDC-132252]", "% Inhibition": 67.04}, {"smiles": "Fc1ccc2nc(-c3cccc(-c4ccc(CN5CCCCC5)cc4)c3)[nH]c2c1", "note": "[TCMDC-133887]", "% Inhibition": 2.75}, {"smiles": "CN(C)CCNCc1nc(-c2ccc3c(Nc4ccc(Oc5ccccc5)cc4)ccnc3c2)cs1", "note": "[TCMDC-138410]", "% Inhibition": 95.14}, {"smiles": "O=C(NCCCCN1CCN(c2cccc3c2OCCO3)CC1)c1ccc(NC(=O)c2cc(Cl)cc(Cl)c2)cc1", "note": "[TCMDC-138222]", "% Inhibition": -31.39}, {"smiles": "Cc1csc2nc(C(C)c3ccc(NC(=O)c4cccs4)cc3)oc(=O)c12", "note": "(stereo not drawn) [TCMDC-139034]", "% Inhibition": 5.722}, {"smiles": "c1ccc2ncc(CNCCCCCCCCNCc3cnc4ccccc4c3)cc2c1", "note": "[TCMDC-137744]", "% Inhibition": 97.27}, {"smiles": "Cn1c(=N)n(CC(=O)OCc2ccc(OCc3ccccc3)cc2)c2ccccc21", "note": "[TCMDC-138698]", "% Inhibition": 4.888}, {"smiles": "COc1ccc2nccc([C@@H](O)CN3CCC(NCc4cc5oc(=O)n(C)c5cc4F)CC3)c2c1", "note": "[TCMDC-141144]", "% Inhibition": -1.57}, {"smiles": "Cc1ccc(CNC(=O)[C@H](Cc2ccccc2)Nc2cc(C)nc(NCCc3ccc(F)cc3)n2)cc1", "note": "[TCMDC-134788]", "% Inhibition": 66.59}, {"smiles": "O=C(/C=C/c1ccc(Cl)c(Cl)c1)NCCCCCN1CC[C@H](NC(=O)c2ccc3c(c2)OCO3)C1", "note": "[TCMDC-139563]", "% Inhibition": 17.23}, {"smiles": "NC(=O)c1cccc(C(=O)Nc2cccc(-c3cccc(-c4nc5ccccc5[nH]4)c3)c2)c1", "note": "[TCMDC-132194]", "% Inhibition": 0.2723}, {"smiles": "COc1ccc(-c2ccc(NC(=O)c3ccc(C#N)cc3)cc2)cc1CN(C)CCO", "note": "[TCMDC-132521]", "% Inhibition": 28.66}, {"smiles": "CCOc1cc2ncnc(Nc3ccc(OCc4ccccc4F)c(Cl)c3)c2cc1OCC", "note": "[TCMDC-131914]", "% Inhibition": 3.797}, {"smiles": "Cc1nc(-c2ccc(-c3ccc(C(=O)Nc4ccc(I)c(OCCN5CCCC5)c4)cc3)c(C)c2)no1", "note": "[TCMDC-139109]", "% Inhibition": 57.83}, {"smiles": "O=C(/C=C/c1ccc(Cl)c(Cl)c1)NCCCCCN1CCC(CCCNC(=O)Nc2ccc(C(F)(F)F)cc2)CC1", "note": "[TCMDC-139514]", "% Inhibition": 102.3}, {"smiles": "CCCCCCCCS(=O)(=O)NCCCC1CCN(CCCCCNC(=O)C=Cc2ccc(Cl)c(Cl)c2)CC1", "note": "[TCMDC-139588]", "% Inhibition": 108.5}, {"smiles": "CCN1CCC(N(Cc2ccc(-c3ccc(C(F)(F)F)cc3)cc2)C(=O)Cn2c(CCc3cccc(F)c3F)cc(=O)c3cn(C)nc32)CC1", "note": "[TCMDC-141156]", "% Inhibition": 59.01}, {"smiles": "NC1CCN(Cc2ccc(-c3ccc(-c4nc5ccc(F)cc5[nH]4)s3)cc2)C1", "note": "(stereo not drawn) [TCMDC-133854]", "% Inhibition": 66.76}, {"smiles": "CCCCn1c(SC(C)C)nc2c(c1=O)C1(CCCCC1)Cc1ccccc1-2", "note": "[TCMDC-123893]", "% Inhibition": -5.467}, {"smiles": "Fc1ccc2nc(-c3cccc(-c4ccc(CN5CCN(c6ccncc6)CC5)cc4)c3)[nH]c2c1", "note": "[TCMDC-132918]", "% Inhibition": 89.6}, {"smiles": "CC(CCCCCC(=O)Nc1ccc(CC(C)NCCc2cccc(Cl)c2)cc1)NCCc1cccc(Cl)c1", "note": "(stereo not drawn) [TCMDC-139800]", "% Inhibition": 109.3}, {"smiles": "C[C@@H](C(=O)N1CCOCC1)N1CC[C@H](NS(=O)(=O)c2ccc3ccnc(N)c3c2)C1=O", "note": "[TCMDC-136755]", "% Inhibition": 0.9724}, {"smiles": "COc1ccccc1C(C)NCC(=O)Nc1ccccc1Sc1ccccc1", "note": "(stereo not shown) [TCMDC-124877]", "% Inhibition": -2.069}, {"smiles": "CCNc1cc(C(=O)N[C@@H](Cc2ccccc2)[C@H](O)CN[C@@H]2CCc3ccccc32)cc(N2CCCCS2(=O)=O)c1", "note": "[TCMDC-134706]", "% Inhibition": 14.74}, {"smiles": "CCN(CC)c1ccc(C(=O)Cn2ccc(=N)cc2)cc1", "note": "[TCMDC-139029]", "% Inhibition": -2.203}, {"smiles": "CCOc1cc(C)ccc1C1CCN(CCCCNC(=O)c2ccc(NC(=O)c3cc(Cl)cc(Cl)c3)cc2)CC1", "note": "[TCMDC-138620]", "% Inhibition": 9.848}, {"smiles": "c1ccc(C(c2cccs2)N2CCN(Cc3ccc(OCCCN4CCCCC4)cc3)CC2)cc1", "note": "(stereo not shown) [TCMDC-141954]", "% Inhibition": 38.42}, {"smiles": "COc1cc(CNCCCCCCNCc2cc(OC)c3ccccc3c2OC)c(OC)c2ccccc12", "note": "[TCMDC-137502]", "% Inhibition": 106.1}, {"smiles": "O=C(CSc1nc(-c2ccccc2Cl)ns1)Nc1cccc(F)c1", "note": "[TCMDC-124549]", "% Inhibition": 39.34}]}]}
